CYP2C9 activ: CYP2C9 (human) activation | actives 1.4% (n = 96,000) | recombinant CYP2C9, luciferin-H conversion, luminescence; active compounds read high; factor 1 = untreated enzyme, 0 = blocked | activation factor at 5 µM;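 active = activation factor of 2 or more for CYP2C9 at a 5 µM dose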
CYP2C19 activ: cytochrome P450 2C19 (human) activation | P33261 | recombinant CYP2C19, luciferin-H EGE luminescence; active compounds read high; 0 = fully inhibited enzyme, 1 = untreated enzyme | activation factor at 5 µM | 96,000 tested, under 10 active;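 active = activation factor of at least 2 at 5 µM in the primary screen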
sEH inhibitor: inhibitors of human soluble epoxide hydrolase. recombinant human sEH enzymatic activity assay. inhibition, % at 2 µM. actives 0.34% (n = 91,000). AID 707; in the data active = inhibition above about 80%
Target sequence (P34913 whole entry, looked up): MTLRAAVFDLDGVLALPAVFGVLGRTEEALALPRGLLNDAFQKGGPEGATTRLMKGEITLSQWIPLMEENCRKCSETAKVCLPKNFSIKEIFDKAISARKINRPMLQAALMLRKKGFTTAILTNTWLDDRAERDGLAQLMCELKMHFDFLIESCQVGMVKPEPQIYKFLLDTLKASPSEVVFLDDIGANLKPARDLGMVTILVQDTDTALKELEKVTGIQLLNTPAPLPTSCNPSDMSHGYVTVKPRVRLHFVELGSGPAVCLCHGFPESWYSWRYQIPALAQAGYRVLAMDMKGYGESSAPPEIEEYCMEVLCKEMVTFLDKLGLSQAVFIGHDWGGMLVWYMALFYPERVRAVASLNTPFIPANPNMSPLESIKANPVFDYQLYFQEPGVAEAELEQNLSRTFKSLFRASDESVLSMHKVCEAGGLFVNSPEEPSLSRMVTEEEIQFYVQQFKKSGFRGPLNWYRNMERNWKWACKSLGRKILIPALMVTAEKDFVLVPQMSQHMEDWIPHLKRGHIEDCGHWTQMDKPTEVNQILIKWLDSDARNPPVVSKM
CYP2C19 inh: blocks human cytochrome P450 2C19; inhibition, % at 5 µM; P33261; CYP2C19 Supersomes, luciferin-H EGE luminescence, 30 min; actives 21% (n = 96,000);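 active = CYP2C19 inhibition above a set limit at 5 µM in the primary screen, cut at about 50% in these data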
CYP2C9 inhib: blocks human cytochrome P450 2C9. P11712. actives 20% (n = 96,000). CYP2C9 Supersomes, luciferin-H conversion, luminescence. inhibition, % at 5 µM;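 active = blocking of liver enzyme CYP2C9 beyond about 50% at 5 µM, limit read from the data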
sEH act: activators of human soluble epoxide hydrolase. purified human sEH enzymatic activity, activator screen. actives 0.04% (n = 91,000). P34913. activation, % at 2 µM; in the data active = activation above about 37%
Numbers stand for hits; – = inactive; · = no result given. Compounds with a hit are over-represented: about 27% of the library has one in this group of screens.

SMILES	CYP2C9 activ	CYP2C19 activ	sEH inhibitor	CYP2C19 inh	CYP2C9 inhib	sEH act
CCN(CC)CCN1C(=O)C(O)=C(C(C)=O)C1c1ccccc1 (stereo unspecified)	–	–	·	–	–	·
CC(=O)c1c(C(C)=O)c(C)n(Cc2ccc3c(c2)OCO3)c1C	–	–	–	75	55	–
CC(C)CCn1c(SCC(=O)OCn2nnc3ccccc3c2=O)nc2ccccc2c1=O	–	–	–	–	–	–
Cc1ccc(NCC(=O)N/N=C/c2cc3ccccc3nc2Cl)cc1	–	–	–	–	54	–
COc1cc(N/C(=N/S(=O)(=O)c2ccccc2)c2ccccc2)ncn1	–	–	–	–	–	–
COCCN1C=C(C(=O)OC)C(c2cc(Br)c(OC)c(OC)c2)C(C(=O)OC)=C1	–	–	–	–	91	–
O=C1NCC2=C1C(c1ccc(Br)cc1)Nc1ccccc1N2 (stereo unspecified)	–	–	–	–	55	–
Cn1c(=O)[nH]c(=O)c2c1nc(N1CCCCC1)n2CCCSc1nc2ccccc2s1	·	·	–	·	·	–
COc1ccccc1S(=O)(=O)Cc1ccc(C(=O)N2CCN(c3ccccn3)CC2)o1	–	–	·	53.3	51.4	·
CCCCCCSc1nnc(-c2cnn(-c3ccccc3)c2-n2cccc2)n1C	–	–	–	–	61	–
Cc1cc(C(=O)CSc2nnc(-c3ccc(F)cc3)o2)c(C)n1CC1CCCO1 (stereo unspecified)	–	–	–	–	–	–
CC(=O)Nc1ccc(-c2csc(NC(=O)c3ccc(C)o3)n2)cc1	–	–	–	52	–	–
O=C(/C=C/c1ccccc1)NCCSCc1ccccc1Cl	–	–	–	–	57	–
CCOC(=O)c1c(NC(=O)CN2CCOCC2)sc2c1CC(C)(C)OC2	–	–	·	–	73.7	·
CC#CCNCc1ccccc1	–	–	–	–	–	–
CCCc1nnc(SCC(=O)N2CCCC(C)C2)n1CC1CCCO1 (stereo unspecified)	–	–	–	–	–	–
Cc1n[nH]c(C)c1S(=O)(=O)N1CCC(C(=O)N2CCn3c2nc2ccccc23)CC1	–	–	–	66	–	–
COCCOC(=O)C1=C(C)NC(=O)NC1C1CC=CCC1 (stereo unspecified)	–	–	–	96	–	–
Clc1ccc(-c2nnc3n2CCCC3)cc1Cl	–	–	–	–	–	–
Cc1ccc(S(=O)(=O)Cc2ccc(C(=O)N3CCN(c4cc(C)ccc4C)CC3)o2)cc1	–	–	–	–	–	–
COc1ccc(CC(=O)N2CC(C)CC(C)C2)cc1 (stereo unspecified)	–	–	–	–	–	–
CCOC(=O)c1ccccc1NC(=O)CN(c1ccccc1OCC)S(C)(=O)=O	–	–	·	–	–	·
O=C(CC1(O)C(=O)N(Cc2ccc3c(c2)OCO3)c2ccccc21)c1ccccc1 (stereo unspecified)	–	–	–	–	–	–
c1ccc(COc2ccc(OCCCNC3CCCC3)cc2)cc1	–	–	–	–	–	–
CC1CN(S(=O)(=O)c2cccc(-c3csc(-c4ccccc4)n3)c2)CC(C)O1 (stereo unspecified)	–	–	–	–	57.5	–
SMILES	CYP2C9 activ	CYP2C19 activ	sEH inhibitor	CYP2C19 inh	CYP2C9 inhib	sEH act
CCOC(=O)CN(C(=O)CSc1nnc(CNc2ccc(C)cc2C)o1)c1ccccc1	–	–	–	–	–	–
Cc1ccc(S(=O)(=O)CC(=O)c2ccc(C)c([N+](=O)[O-])c2)cc1	2	–	–	–	–	–
CCC(C)c1ccc(-c2cc(C(=O)OCC(=O)Nc3cc(C)on3)c3ccccc3n2)cc1 (stereo unspecified)	–	–	–	50.6	–	–
CC(=O)Nc1ccc(S(=O)(=O)N2CCN(C(=O)CCC3CCCC3)CC2)cc1	–	–	·	–	–	·
CCCCNC(=O)c1cc2c(=O)n3cccc(C)c3nc2n1C	–	–	·	–	–	·
Cc1ccc(N(C(=O)C2CCC(=O)N2)C2(C(=O)NC3CCCC3)CCCCC2)cc1 (stereo unspecified)	–	–	–	–	–	–
O=c1c(F)cn(C2CCCO2)c(=O)n1Cc1c(Cl)cccc1Cl (stereo unspecified)	–	–	–	66	–	–
CN1c2ccccc2C(O)=C(C(=S)Nc2ccc(Cl)cc2)S1(=O)=O	–	–	–	–	97	–
Cc1ccc(C)c(N2CCN(S(=O)(=O)c3ccc4c(c3)CCC(=O)N4)CC2)c1	–	–	–	–	78	–
O=C(C1CCCN(S(=O)(=O)c2ccc(Br)s2)C1)N1CCCCCC1 (stereo unspecified)	–	–	–	63	–	–
CCCc1nn(-c2cc(Cl)ccc2OC)c2c1C(=O)CC(C)(C)C2	–	–	–	62.8	66.3	–
CCn1c(SCC(=O)Nc2nc3ccccc3s2)nc2c(c1=O)SC(C)C2 (stereo unspecified)	–	–	–	97	98	–
COc1ccccc1-n1c(SCC(=O)N2CCCC2)nc2cccnc21	–	–	–	–	–	–
Cc1cc(C)n(-c2nc(-c3ccc(Cl)cc3)cs2)n1	–	–	–	–	–	–
Cc1ccc(NC2c3ncccc3C(=O)N2Cc2ccc(F)cc2)cc1 (stereo unspecified)	–	–	–	–	53	–
O=S(=O)(NC1CCCC1)c1cccc(S(=O)(=O)N2CCC(n3nnc4ccccc43)CC2)c1	–	–	–	75	72	–
N#Cc1cn(CC(=O)N2CCc3ccccc3C2)c2ccccc12	·	·	–	·	·	–
O=C(CCc1ccccc1)Nc1cc(Cl)ccc1O	–	–	–	99	88	–
CCn1c2ccccc2c2cc(NC(=O)CSc3nnc(-c4cccc(Cl)c4)o3)ccc21	–	–	–	–	–	–
Cc1[nH]c2ccc(F)cc2c(=O)c1SC(F)(F)C(F)C(F)(F)F (stereo unspecified)	–	–	–	80	56	–
Cc1cc(Cl)c(S(=O)(=O)NC2CCCCC2)cc1OCC(=O)Nc1nncs1	·	·	–	·	·	–
COc1cc(C(C(=O)NC(C)(C)C)N(Cc2ccc3c(c2)OCO3)C(=O)c2cnccn2)cc(OC)c1OC (stereo unspecified)	–	–	–	–	–	–
O=C1CCCC2=C1C(c1ccncc1)c1c(nc(SCc3ccccc3Cl)[nH]c1=O)N2 (stereo unspecified)	–	–	–	85	95	–
CCOc1cc(C(=O)Nc2ccc3c4c(cccc24)C(=O)N3CC)cc(OCC)c1OCC	–	–	–	–	57	–
CC(=O)Nc1ccc(S(=O)(=O)N(C)CC(=O)OCC(=O)N2CCc3ccccc32)cc1	–	–	–	–	–	–
SMILES	CYP2C9 activ	CYP2C19 activ	sEH inhibitor	CYP2C19 inh	CYP2C9 inhib	sEH act
Cc1ccnc(SCC(=O)N2CCN(c3cccc(Cl)c3)CC2)n1	–	–	–	99.0	–	–
O=C(NC1CCCCC1)C(c1ccco1)N(Cc1cccnc1)C(=O)C1COc2ccccc2O1 (stereo unspecified)	–	–	–	84	76	–
COc1ccc(NC(=O)C2CCCCN2CC(=O)OCc2ccccc2)cc1OC (stereo unspecified)	–	–	–	67	62	–
CC(=O)c1ccc(N2CCN(C(=O)CCS(=O)(=O)c3ccc(C)cc3)CC2)cc1	–	–	·	–	–	·
COc1ccc(NC(=O)C2CCCO2)cc1OC (stereo unspecified)	–	–	–	–	–	–
COc1ccc(NC(=O)c2cccc(NC(=O)C3C4CC5OC(=O)C3C5C4)c2)c(OC)c1 (stereo unspecified)	–	–	–	–	–	–
